Assay outcomes deposited in PubChem by National Center for Advancing Translational Sciences (NCATS).
This is a sample that favours compounds with a hit; in the whole collection about 7.4% have one here.
Rab9 prom act: qHTS Assay for Rab9 Promoter Activators; Huh7 Rab9 promoter-luciferase reporter, luminescence, 24 h; Potency, µM (series often up to 9.22 µM), for the others: top-dose activation, negative = inhibition, most hits filed as activators; actives 2.8% (n = 320,000); AID 485297, 2010; further: % of control where 0% means no effect; nearly all actives have a fitted effect of over 60% in size
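Cells were plated at 1500 per well in reduced-serum medium with 10% FBS and left 2 h. Compound in DMSO was then added for 24 h at 37 °C. Reporter signal was read by luminescence after 10 min with luciferase detection reagent.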
NPC1 prom act: qHTS Assay for NPC1 Promoter Activators. Potency, µM (doses to about 9.22 µM), inactives show top-dose activation, most hits filed as activators. actives 2.4% (n = 320,000). Huh7 NPC1 promoter luciferase reporter, 24 h; further: % of control where 0% means no effect; nearly all actives have a fitted effect of over 60% in size
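Stable NPC1-promoter luciferase Huh7 line; cpd (DMSO) 24 h, 37 °C, 5% CO2; Amplite luciferase reagent 10 min RT; luminescence readout. qHTS format.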
SMN2 splice up: qHTS Assay for Enhancers of SMN2 Splice Variant Expression. HEK293 SMN2-luciferase splicing reporter, luminescence, 30-36 h. Potency, µM (highest dose often 46.1 µM), inactives show at the top dose activity change, positive = activation, most hits filed as activators. actives 2.8% (n = 210,000); further: % of control where 0% means no effect; nearly all actives have a fitted effect of over 55% in size
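qHTS luciferase splicing reporter: luminescence rises when SMN2 exon 7 is included in transfected HEK293 cells. Compound exposure lasted 30-36 h at 37C, with 4.5 mM final sodium butyrate as control, followed by a ONE-Glo read.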
FLuc counter: qHTS profiling assay for firefly luciferase inhibitor/activator using purifed enzyme and Km concentrations of substrates (counterscreen for miR-21 project); AID 588342, 2011; purified FLuc, Km substrates, luminescence inhibition; actives 6.9% (n = 360,000); Potency, µM (titrated, usually from 57.5 µM), for inactives: at the top dose activity change, negative = inhibition, most hits filed as inhibitors; Luciferin 4-monooxygenase (Photinus pyralis), P08659;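 further: plate controls were vehicle for no effect and reference inhibitor for full effect; nearly all actives have a fitted effect of over 55% in size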
Target sequence (P08659 whole entry, looked up): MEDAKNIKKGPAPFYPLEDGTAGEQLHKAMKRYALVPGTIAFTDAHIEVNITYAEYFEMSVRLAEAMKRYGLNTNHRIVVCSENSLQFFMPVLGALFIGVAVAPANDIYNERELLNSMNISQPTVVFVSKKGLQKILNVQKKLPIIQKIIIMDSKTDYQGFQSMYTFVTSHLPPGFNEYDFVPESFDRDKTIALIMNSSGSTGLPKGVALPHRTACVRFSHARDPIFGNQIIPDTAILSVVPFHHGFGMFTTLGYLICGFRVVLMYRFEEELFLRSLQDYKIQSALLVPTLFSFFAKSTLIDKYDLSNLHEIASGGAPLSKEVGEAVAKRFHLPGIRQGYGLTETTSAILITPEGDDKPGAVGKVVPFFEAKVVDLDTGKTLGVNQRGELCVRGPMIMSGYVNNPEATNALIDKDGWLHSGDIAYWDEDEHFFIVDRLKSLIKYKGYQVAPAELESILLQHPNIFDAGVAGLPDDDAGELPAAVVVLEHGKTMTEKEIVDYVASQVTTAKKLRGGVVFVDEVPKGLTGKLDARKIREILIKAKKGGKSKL
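Purified P. pyralis luciferase, 10 nM final, with Km-level 10 uM D-luciferin and 10 uM ATP in 50 mM Tris acetate pH 7.5, 10 mM Mg acetate, 0.01% Tween-20, 0.05% BSA; 6-point qHTS titration about 60 µM downward; luminescence read.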
p53 reactivator: qHTS assay for re-activators of p53 using a Luc reporter | H1299 p53-A138V BP100-luciferase reporter, luminescence, 24 h | Potency, µM (titrated, usually from 92.2 µM), without a hit: at the highest dose activity change, positive = activation, actives largely listed as activators | actives 0.063% (n = 320,000) | AID 504706, 2011; further: % of control where 0% means no effect; nearly all actives have a fitted effect of over 45% in size
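H1299 (p53-null), stable ts p53-A138V + BP100-Luc; 1000 cells/well, Opti-MEM/10% FBS; cpd 4 pt, 1:5; 24 h, 37 deg C, 5% CO2; detection reagent 10 min RT; luminescence.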
ELG1 genotoxic: qHTS screen for small molecules that induce genotoxicity in human embryonic kidney (HEK293T) cells expressing luciferase-tagged ELG1 | AID 504466, 2011 | actives 1.3% (n = 330,000) | Potency, µM (doses to about 46 µM), inactives show at the highest dose activity change, positive = activation, actives largely listed as activators | HEK293T ELG1-luciferase reporter, luminescence, 16 h; further: % of control where 0% means no effect; nearly all actives have a fitted effect of over 60% in size
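HEK293T cells expressing luciferase-tagged ELG1 were treated with compound or DMSO for 16 hr at 37°C. Luciferase activity was then read after 30 min with ONE-Glo at room temperature; rising signal flags genetic stress.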
The depositor's hits bear a star; [ ] = remark or other dose. The call rests on the fitted dose curve; in most records, active means well fitted curve in the direction sought with a large enough effect; inconclusive means small, poorly fitted or top-dose-only effect, or another doubt; inactive means no such curve, though single readings can be large; an effect the other way counts as inactive or inconclusive. Potency means the concentration at half of the fitted maximal effect.

What do the screens show for `Cc1csc(NC(=O)C2CCCO2)n1` (stereo not given)?
Rab9 prom act: -2.1%; NPC1 prom act: -0.6%; SMN2 splice up: inconclusive; FLuc counter: 0.6%; p53 reactivator: -2.2%; ELG1 genotoxic: 1.1%

How did O=C(NC1=NCCS1)c1cc(-c2ccc(-c3ccccc3)cc2)nc2ccccc12 do in these assays?
Rab9 prom act: 1.78µM*; NPC1 prom act: 3.98µM*; SMN2 splice up: -6.9%[1.84 µM]; FLuc counter: 0.849µM*; p53 reactivator: inconclusive; ELG1 genotoxic: 13.5%

Results for O=Cc1cccc(OC(=O)/C=C/c2ccco2)c1 ?
Rab9 prom act: 12.8%; NPC1 prom act: inconclusive; FLuc counter: 26.9µM*; ELG1 genotoxic: inconclusive

Results for Clc1ccc(-n2ncc3c(NCc4ccc5c(c4)OCO5)ncnc32)cc1 ?
Rab9 prom act: 6.7%; NPC1 prom act: 10.1%; SMN2 splice up: -13.8%; FLuc counter: inconclusive; p53 reactivator: 6.3%; ELG1 genotoxic: inconclusive

How did Cc1ccccc1Cn1c(CN2CCC(C(=O)NCc3cccnc3)CC2)cc2ccccc21 do in these assays?
FLuc counter: 2.4%

How did Cc1cccc(OCC(=O)NCCCNC(=O)c2ccc(C)nc2)c1 do in these assays?
Rab9 prom act: 0.2%; NPC1 prom act: 0.2%; FLuc counter: -1.1%; p53 reactivator: -1.4%; ELG1 genotoxic: 0.5%

What do the screens show for `COc1cccc(/C=C/C(=O)OCC(=O)NC2CCCCCCC2)c1`?
p53 reactivator: -2.9%; ELG1 genotoxic: -1.4%

How did Cc1ccc2nc3ccc(N4CCCC4)nn3c(=O)c2c1 do in these assays?
Rab9 prom act: 1.58µM*; NPC1 prom act: 2.24µM*; SMN2 splice up: 15.8µM*; FLuc counter: 10.7µM*; p53 reactivator: 10.5%; ELG1 genotoxic: inconclusive

What do the screens show for `Cc1cc(OC(C)C(=O)NCC2CCCO2)cc(C)c1Cl` (stereo not given)?
Rab9 prom act: 3.3%; NPC1 prom act: 1.3%; FLuc counter: -0.6%; p53 reactivator: -13.6%; ELG1 genotoxic: 0.5%

What do the screens show for `COc1ccccc1N1CCN(c2ccc(=O)n(CC(=O)O)n2)CC1`?
SMN2 splice up: -1.0%; FLuc counter: -2.8%

How did Clc1cccc(-c2nc(-c3ccccn3)no2)c1 do in these assays?
Rab9 prom act: 0.1µM*; NPC1 prom act: 0.316µM*; SMN2 splice up: 0.708µM*; FLuc counter: 0.338µM*; p53 reactivator: -11.3%; ELG1 genotoxic: inconclusive

How did COC(=O)c1ccc(NC(=O)CSc2ccccc2)cc1 do in these assays?
Rab9 prom act: inconclusive; NPC1 prom act: 18.5%; SMN2 splice up: 17.2%; FLuc counter: 26.9µM*; p53 reactivator: inconclusive; ELG1 genotoxic: inconclusive

Results for COc1cccc(/C=C2\SC(=S)N(CCCC(=O)N3CCCC3)C2=O)c1 ?
Rab9 prom act: -16.7%; NPC1 prom act: -12.3%; FLuc counter: 16.9µM*; p53 reactivator: inconclusive; ELG1 genotoxic: -6.7%

How did CCn1nc(C)c(/C=N/NC(=O)c2nc3nc(C)cc(C)n3n2)c1C do in these assays?
Rab9 prom act: -6.8%; NPC1 prom act: -4.7%; FLuc counter: 1.1%; p53 reactivator: -0.4%; ELG1 genotoxic: -1.7%

How did CN1CCN(/N=C/c2ccc(OCc3ccccc3)cc2)CC1 do in these assays?
Rab9 prom act: 2.82µM*; NPC1 prom act: 3.55µM*; FLuc counter: 9.53µM*; p53 reactivator: 13.7%; ELG1 genotoxic: inconclusive

What do the screens show for `Cc1ccccc1C(=O)Nc1cccc(NC(=O)c2ccc(C(C)(C)C)cc2)c1`?
SMN2 splice up: inconclusive; FLuc counter: 0.757µM*

What do the screens show for `COc1ccc(C(=O)c2cc3cccc(OC)c3o2)cc1`?
Rab9 prom act: 3.16µM*; NPC1 prom act: 3.16µM*; SMN2 splice up: 14.1µM*; FLuc counter: 9.53µM*; p53 reactivator: 3.3%; ELG1 genotoxic: inconclusive

What do the screens show for `COc1ccc(C(=O)c2oc3ccccc3c2NC(=O)COc2c(C)cc(C)cc2C)cc1`?
SMN2 splice up: 2.8%; FLuc counter: 1.0%
